Data on five compounds can be found in PubChem BioAssay.

Several values for one entry are separate records, joined by “and”; a condition that tells them apart may be missing. Equal entries are not always repeated. For some of these results: Entries with a potency or affinity are not part of this list. Activity calls are given as the source filed them. Rule as the data show it, unless noted: active = parasite load remaining mostly below about 12% (no sharp cut-off); inactive = mostly above about 10%.

Assay [1] can be described thus: blockers of polyQ-driven CASP3 activation – cell-based (AID 1583). The settings on record: polyglutamine-induced caspase-3 activation, cell assay; stronger effect = higher value;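 tested at 10 µM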.
Assay [2] can be described thus: yeast 75Q aggregation reduction – 75Q-TubU reporter (AID 1593). The note with it: Yeast 75Q polyglutamine aggregation reporter.
Assay [3] in a line: restoration of touch response, mutant HTT neurons – whole organism, C. elegans mechanosensory neurons, N-terminal huntingtin (AID 1599). The note with it: C. elegans polyQ-huntingtin mechanosensory neurons, stronger effect = higher value.
A short description of assay [4]: blockers of cytochrome c efflux from mitochondria – biochemical, purified mitochondria (AID 1603).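 Also: mouse liver mitochondria challenged with calcium chloride; signal normalized to the plate average as 100%.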 The settings on record: stronger effect = lower value.
Assay [5] is described as follows: polyglutamine aggregate formation blockers (AID 1604). The note with it: polyglutamine-induced protein aggregation inhibition assay; stronger effect = higher value; tested at 2.5 µM.
The nature of assay [6]: glutamate transport activators, MN-1 cells, MN-1 cell line (AID 1612).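 Also: tested at 1 µM final; 0% = mean of DMSO vehicle wells on each plate; positive means more glutamate uptake than control and negative means less.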 The settings on record: MN-1 motor neuron cells, stronger effect = higher value.
A short description of assay [7]: GFP-Q80 aggregate reduction, neuronal-like cells, cell-based, NGF-treated PC12, GFPQ80 (AID 1614).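 Also: lower means fewer inclusions and 0 means no inclusions at all.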 The settings on record: PC12 NGF-treated GFP-polyQ80 inclusion reduction.
Assay [8] is described as follows: 75Q-TubH aggregate inhibition, S. cerevisiae, yeast (AID 1616). The note with it: S. cerevisiae 75Q-TubH polyglutamine aggregation suppression; stronger effect = higher value.
A short description of assay [9]: P. berghei load reduction in hepatocytes – cell-based, HepG2, luciferase luminescence, HepG2 viability, primary screen (AID 624349).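 Also: 100% = mean of DMSO negative control wells on the same plate.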 The settings on record: P. berghei liver stage in HepG2, luciferase luminescence, concentration not given here; parasite load remaining: stronger effect = lower value; viability: measured here: HepG2 viability without parasites.
Assay [10] deals with 6-phosphogluconate dehydrogenase, decarboxylating (Homo sapiens) (UniProt P52209). The assay can be described thus: inhibition of human phosphogluconate dehydrogenase – biochemical, recombinant enzyme, NADPH absorbance, primary screen (AID 1159550;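 active = at least 20% inhibition of 6-phosphogluconate dehydrogenase activity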). The settings on record: recombinant 6PGD, NADPH absorbance 341 nm; at 10 µM; stronger effect = higher value.
Sequence of 6-phosphogluconate dehydrogenase, decarboxylating (Homo sapiens) (P52209 whole entry, looked up): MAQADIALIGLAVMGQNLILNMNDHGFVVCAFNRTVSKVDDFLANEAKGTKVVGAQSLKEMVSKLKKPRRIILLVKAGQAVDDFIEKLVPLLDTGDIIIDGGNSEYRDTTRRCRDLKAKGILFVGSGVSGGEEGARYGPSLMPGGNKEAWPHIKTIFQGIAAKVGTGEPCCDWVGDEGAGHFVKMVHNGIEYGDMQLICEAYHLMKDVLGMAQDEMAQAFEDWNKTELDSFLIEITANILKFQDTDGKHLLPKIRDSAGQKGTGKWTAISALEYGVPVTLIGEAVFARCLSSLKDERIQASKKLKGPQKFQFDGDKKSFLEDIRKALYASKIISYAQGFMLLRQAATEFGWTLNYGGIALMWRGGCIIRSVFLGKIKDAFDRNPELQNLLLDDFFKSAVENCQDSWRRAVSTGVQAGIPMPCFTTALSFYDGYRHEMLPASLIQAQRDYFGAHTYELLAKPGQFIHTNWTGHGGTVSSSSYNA
A short description of assay [11]: EMT-state selective cytotoxicity in co-culture – imaging, PC-3E GFP, TEM4-18 mCherry, primary screen (AID 1345086;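 active = compounds killing one labelled cell type while sparing the other, by normalised counts and ratio limits, not self-fluorescent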;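 as to all read-outs here: cells exposed to compound for 72 h before imaging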;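 as to red/green cell ratio (normalised): normalised mesenchymal count divided by normalised epithelial count so high means epithelial killing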). The settings on record: PC-3E GFP / TEM4-18 mCherry co-culture, imaging cell counts, at 1 µM; for red/green cell ratio (normalised): actives lie on both sides, counts scaled to control wells, 1 = unselective.
The nature of assay [12]: viability loss with induced miR-34 in A549 – imaging, A549 dox-inducible miR-34, nuclei and caspase counts, primary screen (AID 1347080;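 active = compounds whose cell count with miR-34 switched on is under 0.7 times the count with it off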). The settings on record: A549 miR-34 inducible, Hoechst nuclei count, 48 h.
Assay [13] can be described thus: MELAS cybrid and Rieske KO viability enhancers – cell-based, MELAS cybrids, Rieske KO mouse fibroblasts, CellTiter-Glo, primary screen (AID 1508586;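 active = mean z-score across replicates of 1.96 or higher in either the MELAS or the Rieske mutant cell line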;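 also: z relative to plate mean and SD of compound and empty wells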). The settings on record: low glucose.
The target in assay [14] is NAD(+) hydrolase SARM1 (Homo sapiens) (UniProt Q6SZW1). The assay can be described thus: blocking NAD cleavage by SARM1 SAM-TIR – cell lysate, NAD-Glo luminescence (AID 1508614;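 active = compound whose remaining NAD level is above about 45 nM, limit read from the data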;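 also: higher remaining NAD means stronger inhibition of SARM1 NADase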). The note with it: SAM-TIR HEK293T lysate NADase, at 1 µM, stronger effect = higher value.
Sequence of NAD(+) hydrolase SARM1 (Homo sapiens) (Q6SZW1 whole entry, looked up, the tested form may be a part): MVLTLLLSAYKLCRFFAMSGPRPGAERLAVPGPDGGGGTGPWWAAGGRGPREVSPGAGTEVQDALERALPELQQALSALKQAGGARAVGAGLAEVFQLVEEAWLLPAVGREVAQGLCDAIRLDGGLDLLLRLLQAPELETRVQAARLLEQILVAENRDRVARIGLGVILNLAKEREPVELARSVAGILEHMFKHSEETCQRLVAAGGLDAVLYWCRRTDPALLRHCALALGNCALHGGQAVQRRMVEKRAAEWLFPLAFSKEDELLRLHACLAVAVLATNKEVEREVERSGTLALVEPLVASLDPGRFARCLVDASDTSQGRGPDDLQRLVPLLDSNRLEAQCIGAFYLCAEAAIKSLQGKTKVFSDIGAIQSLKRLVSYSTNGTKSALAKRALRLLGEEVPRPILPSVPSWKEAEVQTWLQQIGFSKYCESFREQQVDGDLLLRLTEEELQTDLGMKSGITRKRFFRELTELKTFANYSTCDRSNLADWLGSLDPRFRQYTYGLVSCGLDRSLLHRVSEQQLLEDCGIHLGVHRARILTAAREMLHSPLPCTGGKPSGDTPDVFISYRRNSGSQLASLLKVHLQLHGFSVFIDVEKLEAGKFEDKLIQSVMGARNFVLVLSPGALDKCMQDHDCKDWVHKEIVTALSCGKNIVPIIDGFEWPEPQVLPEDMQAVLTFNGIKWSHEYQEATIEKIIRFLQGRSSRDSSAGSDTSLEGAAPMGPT
Assay [15] concerns the target Mitogen-activated protein kinase 7 (Homo sapiens) (UniProt Q13164). The assay can be described thus: Gal4-ERK5 driven luciferase induction – cell-based, HTS, primary screen (AID 1508626;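 active = luciferase signal above three times the same-plate solvent-only control wells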;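 also: luciferase driven by Gal4-ERK5 fusion binding five Gal4 sites before minimal TATA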). The settings on record: HeLa Gal4-ERK5 transactivation, 18 h, at 5 µM, stronger effect = higher value.
Assay [16] can be described thus: compounds altering circadian rhythm period length – cell-based, LOPAC library, luminescence reporter (AID 2774; call rule not given here;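 also: values are relative to mean of DMSO wells on each plate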). The note with it: circadian reporter cells, at 7 µM, actives lie on both sides.
Assay [17] can be described thus: blockers of cellular phospholipid synthesis – cell-based, LOPAC library, screen 4, primary screen (AID 1347384; call rule not given here). The settings on record: animal cells, phospholipid biosynthesis inhibition screen; at 10 µM.
A short description of assay [18]: galactose survival enhancers in mitochondrial complex I cybrids – cell-based, galactose medium, ATP luminescence, primary screen (AID 1645843;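 active = z-score of at least 1.8 in each of two replicates, scored against plate mean and spread of sample wells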;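 also: positive z means more ATP and so rescue of galactose-driven cybrid death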). The settings on record: complex I mutant cybrid cells, 72 h, stronger effect = higher value.
Assay [19] is described as follows: compounds altering viability of human ES cells (AID 493140; call rule not given here;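 also: cells exposed to compounds for four days before counting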). The note with it: human embryonic stem cell survival screen; stronger effect = higher value.
Setting [20] is: measured here: epithelial PC-3E GFP cell survival.
Where [21] appears, read: measured here: mesenchymal TEM4-18 mCherry cell survival.
Setting [22] is: stronger effect = lower value, cell number ratio, induced over uninduced.
Where [23] appears, read: measured here: relative caspase fold change +Dox/-Dox.
The mark [24] stands for this setting: measured here: total cells with miR-34 induction, stronger effect = lower value.
[25] abbreviates: measured here: total cells without miR-34 induction.
The mark [26] stands for this setting: MELAS cybrid survival, CellTiter-Glo 48 h, stronger effect = higher value.
Setting [27] is: Rieske KO mouse fibroblast survival, CellTiter-Glo 72 h.

Sequence of Mitogen-activated protein kinase 7 (Homo sapiens) (Q13164 whole entry, looked up, the tested form may be a part): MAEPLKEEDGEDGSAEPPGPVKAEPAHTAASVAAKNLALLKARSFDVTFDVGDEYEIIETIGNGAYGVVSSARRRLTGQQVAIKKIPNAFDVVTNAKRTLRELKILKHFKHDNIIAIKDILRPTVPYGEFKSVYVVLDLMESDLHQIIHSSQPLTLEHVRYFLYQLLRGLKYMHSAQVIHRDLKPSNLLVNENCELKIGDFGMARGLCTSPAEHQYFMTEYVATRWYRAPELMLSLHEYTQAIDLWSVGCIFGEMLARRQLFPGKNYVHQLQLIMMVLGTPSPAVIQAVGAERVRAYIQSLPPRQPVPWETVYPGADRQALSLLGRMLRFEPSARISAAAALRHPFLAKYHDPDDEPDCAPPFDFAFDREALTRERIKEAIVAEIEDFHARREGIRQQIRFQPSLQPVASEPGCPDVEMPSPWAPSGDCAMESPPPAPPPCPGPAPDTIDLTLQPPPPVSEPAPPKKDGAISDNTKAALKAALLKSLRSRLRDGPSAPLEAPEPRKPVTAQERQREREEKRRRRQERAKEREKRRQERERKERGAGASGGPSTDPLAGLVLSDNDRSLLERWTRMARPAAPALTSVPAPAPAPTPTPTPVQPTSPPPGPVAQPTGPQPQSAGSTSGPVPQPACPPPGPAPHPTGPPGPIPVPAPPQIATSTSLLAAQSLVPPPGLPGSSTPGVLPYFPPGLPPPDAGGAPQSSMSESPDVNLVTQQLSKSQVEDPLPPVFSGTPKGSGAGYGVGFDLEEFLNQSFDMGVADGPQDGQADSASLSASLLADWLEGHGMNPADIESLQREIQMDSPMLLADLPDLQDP

As usually defined, the inhibition is the drop in the measured response relative to a control, in per cent. Usually viability stands for a read-out of living cells in per cent, often relative to untreated cells. Regarding `NC(=O)c1ccc[n+]([C@@H]2O[C@H](COP(=O)([O-])OP(=O)(O)OC[C@H]3O[C@@H](n4cnc5c(N)ncnc54)[C@H](O)[C@@H]3O)[C@@H](O)[C@H]2O)c1`, the inhibition in [1] is 7.61%; in assay [10] it was 10.6% (inactive). In assay [2], this compound gave a score of 1.51. For the same compound, the rescue above control in [3] stood at 2.62. Moreover, the cytochrome c release ratio in assay [4] came to 0.91. In assay [5], the inhibition of aggregation is 63.6%. For the same compound, the glutamate uptake change in assay [6] was 28.3%. This compound also displayed an inclusion score in [7] of 2. For the same compound, the aggregation suppression score in assay [8] is 1.51. Further, the parasite load remaining in assay [9] was 87.2% (inactive) and 76.6% (inactive). Also, the viability in assay [9] is 103% and 92.6%. Also, in assay [11], the red/green cell ratio (normalised) was 0.97 (inactive). The results for the normalised cell number in assay [11] (setting [20]) and in [11] (setting [21]) were 1.17 and 1.14, respectively. Further, the fold change in [12] (setting [22]) is 0.824 (inactive) and 0.891 (inactive); in assay [12] (setting [23]) it was 1.3 and 1.13. Also, the cell count in assay [12] (setting [24]) is 8060 and 11500; in assay [12] (setting [25]), 9780 and 12900. The z-score is -1.2 (inactive) in assay [13] (setting [26]) and 0.344 in [13] (setting [27]). For the same compound, the remaining NAD in assay [14] is 183 nM (active). The luciferase signal in assay [15] is 72 AU (inactive).
`Nc1nc(/C(=C/CC(=O)O)C(=O)N[C@@H]2C(=O)N3C(C(=O)O)=CCS[C@H]23)cs1`: the parasite load remaining in assay [9] was 145% (inactive) and 53% (inactive). For the same compound, the viability in assay [9] is 95.5% and 96.5%. Moreover, in assay [10], the inhibition is -3.19% (inactive). Further, in assay [11], the red/green cell ratio (normalised) is 1.05 (inactive). Moreover, the values for the normalised cell number in [11] (setting [20]) and in assay [11] (setting [21]) were 0.96 and 1, respectively. The fold change in [12] (setting [22]) was 0.926 (inactive); in assay [12] (setting [23]), 1.29. The values for the cell count in assay [12] (setting [24]) and in assay [12] (setting [25]) were 12000 and 13000, respectively. Besides, the z-score in assay [13] (setting [26]) is -0.448 (inactive); in assay [13] (setting [27]), -1.4. The remaining NAD in [14] is 10 nM (inactive). The luciferase signal in assay [15] was 40 AU (inactive).
Consider `Cc1cc(/C=C/c2ccc3cc(N(C)C)ccc3[n+]2C)c(C)n1-c1ccccc1`, for which the inhibition was 21.2% in [1] and 5.46% (inactive) in assay [10]. This compound yielded a score in assay [2] of -2.18. This compound gave a rescue above control in [3] of 0. Moreover, the cytochrome c release ratio in [4] came to 0.75. Moreover, the inhibition of aggregation in assay [5] was -12.8%. The glutamate uptake change in assay [6] is -15.7%. The compound further registered an aggregation suppression score in assay [8] of -0.227. For the same compound, in assay [9], the parasite load remaining is 0.35% (inactive) and 0.64% (inactive). For the same compound, the viability in assay [9] is 46.6% and 62.4%. Besides, the red/green cell ratio (normalised) in [11] is 2.7 (active). For the same compound, the normalised cell number in assay [11] (setting [20]) came out at 0.4; in assay [11] (setting [21]) it was 1.08. For the same compound, the fold change in [12] (setting [22]) was 1.07 (inactive); in assay [12] (setting [23]), 0.697. The figures for the cell count in assay [12] (setting [24]) and in assay [12] (setting [25]) were 1790 and 1670, respectively. In addition, the remaining NAD in assay [14] is 10 nM (inactive). In addition, in assay [15], the luciferase signal was 28 AU (inactive).
As for `NCCSSCCN`, the inhibition was 34.8% in [1] and 7.72% (inactive) in assay [10]. The compound also registered a score in assay [2] of 1.31. Moreover, the rescue above control in assay [3] is -5.12. Also, the cytochrome c release ratio in assay [4] came to 1.22. Also, the inhibition of aggregation in assay [5] stood at 47.1%. For the same compound, in [6], the glutamate uptake change is 15.5%. This compound also yielded an inclusion score in assay [7] of 2. Moreover, the aggregation suppression score in assay [8] came to 1.2. Further, the period change in assay [16] is -0.055 h (inactive). The parasite load remaining in assay [9] was 165% (inactive). For the same compound, the viability in assay [9] stood at 85.4%. In assay [11], the red/green cell ratio (normalised) was 0.92 (inactive). Moreover, the normalised cell number in assay [11] (setting [20]) turned out to be 1.09; in assay [11] (setting [21]) it was 1.01. The fold change was 1.02 (inactive) in assay [12] (setting [22]) and 2.84 in [12] (setting [23]). The figures for the cell count in assay [12] (setting [24]) and in assay [12] (setting [25]) were 10300 and 10100, respectively. The compound was called inactive in assay [17]. Also, the luciferase signal in assay [15] is 76 AU (inactive). Also, the z-score in assay [18] was -0.04 (inactive).
`CC(C(=O)O)c1ccc(N2Cc3ccccc3C2=O)cc1` (stereo not given): the inhibition in assay [1] is -2.1%; in [10], -13% (inactive). In addition, the score in assay [2] was determined as 0.89. The rescue above control in [3] is -4.46. Besides, in [4], the cytochrome c release ratio stood at 1.17. The inhibition of aggregation in [5] worked out at 83.7%. Besides, the glutamate uptake change in [6] was -13.2%. In assay [7], this compound showed an inclusion score of 2.5. For the same compound, the aggregation suppression score in assay [8] is 1.02. In addition, the survival in assay [19] is 4.83 (inactive). The parasite load remaining in [9] is 132% (inactive) and 273% (inactive) and 101% (inactive). Also, the viability in [9] is 95.7% and 78.1% and 95.5%. Besides, the red/green cell ratio (normalised) in assay [11] is 1.39 (inactive). Moreover, the normalised cell number in assay [11] (setting [20]) came to 0.94; in assay [11] (setting [21]) it was 1.31. Besides, the fold change is 0.881 (inactive) and 0.915 (inactive) in assay [12] (setting [22]); 1.39 and 0.964 in [12] (setting [23]). In addition, the cell count is 9440 and 11300 in assay [12] (setting [24]); 10700 and 12400 in assay [12] (setting [25]). The z-score is 0.44 (inactive) in assay [13] (setting [26]) and -0.221 in [13] (setting [27]). For the same compound, the remaining NAD in assay [14] is 10 nM (inactive). Further, the luciferase signal in [15] was 68 AU (inactive).
